An excerpt weighted towards active compounds, which were near 2.3% of everything screened.
PfM18AAP inh-1: PfM18AAP enzyme inhibition. recombinant PfM18AAP, H-Glu-NHMec fluorogenic cleavage. inhibition, % at 7.35 µM. hit rate 1.2% among 290,000;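 active = inhibition above the campaign mean inhibition over all tested compounds plus 3 SD, cut at about 28% in these data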;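 also: 0% = plate median of test compound wells and 100% = 2 mM ZnCl2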
Rce1 inh: inhibitors of yeast Ras-converting enzyme; hit rate 0.27% among 290,000; yeast membranes, quenched prenylated peptide cleavage fluorescence; calls only; AID 2563; Q03530;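 active = fall in fluorescence gain of 50% or more versus controls, with final raw signal at or below 3038400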;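 also: plate controls were neutral control wells for no effect and wells lacking membranes for full effect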
FID counter: displaces DNA intercalator in HCV helicase counter-screen; DNA fluorescent intercalator displacement, fluorescence; inhibition, % at 7.9 µM; hit rate 0.17% among 290,000; AID 1845; in the data active = inhibition above about 37%;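 also: 0% = vehicle and 100% = reference compound; higher means more ethidium bromide displaced from hairpin DNA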
Kir21 inh: blocks the mouse Kir2.1 inward-rectifier potassium channel | hit rate 0.85% among 310,000 | HEK293-Kir2.1, FluxOR thallium flux fluorescence; stronger effect = lower value | P35561 | B-score at 10 µM;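 active = fluorescence ratio B-score at or below minus 3 SD of library scores, with starting-brightness B-score within 2 SD, cut at about -4.2 in these data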;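 also: channel flux triggered by added potassium and thallium sulfate stimulus; B-score of peak minus minimum fluorescence over baseline after thallium stimulus; more negative B-score means stronger Kir2.1 block with less thallium influx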
Target sequence (P35561 whole entry, looked up): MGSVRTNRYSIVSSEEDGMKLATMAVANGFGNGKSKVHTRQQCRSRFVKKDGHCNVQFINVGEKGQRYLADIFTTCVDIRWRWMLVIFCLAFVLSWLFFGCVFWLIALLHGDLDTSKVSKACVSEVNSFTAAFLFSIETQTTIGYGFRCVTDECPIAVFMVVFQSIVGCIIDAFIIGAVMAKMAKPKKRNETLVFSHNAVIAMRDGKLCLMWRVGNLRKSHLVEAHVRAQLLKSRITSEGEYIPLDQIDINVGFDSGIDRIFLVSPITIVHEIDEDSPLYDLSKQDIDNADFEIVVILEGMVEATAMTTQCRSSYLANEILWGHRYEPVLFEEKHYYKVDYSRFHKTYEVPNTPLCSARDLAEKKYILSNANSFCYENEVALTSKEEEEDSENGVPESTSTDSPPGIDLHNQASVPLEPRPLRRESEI
PfM18AAP inh-2: confirmation of Plasmodium falciparum M18 aspartyl aminopeptidase inhibitors | shares compounds with PfM18AAP inh-1 | recombinant PfM18AAP, H-Glu-NHMec fluorogenic cleavage | inhibition, % at 7.35 µM | hit rate 28% among 2,400 | AID 2170;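 active = mean inhibition over replicate wells above the hit cutoff set for the earlier primary screen, cut at about 29% in these data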;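 also: 0% = median of test compound wells and 100% = 2 mM ZnCl2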
CTSL1 counter: Cathepsin L (human) inhibition, confirmation; shares compounds with PfM18AAP inh-1; purified cathepsin L1, Z-Leu-Arg-MCA fluorescence; inhibition, % at 5.96 µM; 2,400 tested, under 10 active; AID 2178;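 active = average inhibition across replicates above the hit cutoff set in the earlier primary screen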;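 also: 0% = median of test compound wells and 100% = Z-Phe-Ala-diazomethylketone 1 µM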
* hit, by the source's call; i = inactive; · = no result shown.

SMILES | PfM18AAP inh-1 | Rce1 inh | FID counter | Kir21 inh | PfM18AAP inh-2 | CTSL1 counter
Cc1cc(=O)[nH]c(SCC(=O)c2ccc(O)c(O)c2)n1 | 68* | i | 0 | 0 | 59* | -4
CNS(=O)(=O)c1cc(S(=O)(=O)NC)c2cccc3c2c1NC3=O | 2 | i | -2 | 0.02 | · | ·
CCCOc1ccc(/C=C2/C(=O)ON=C2C)cc1OCC | 40* | i | -1 | -0.21 | 42* | 2
Cc1nn(CCc2nn[nH]n2)c2nc(-c3ccc(C4CCCCC4)cc3)cc(C(F)(F)F)c12 | 0 | i | -19 | 2.5 | · | ·
Nc1nc(Nc2ccccc2)sc1C(=O)c1ccccc1 | 0 | i | -12 | 2.1 | · | ·
Cc1ccc(C(=O)NC(=O)CSc2nncn2C)cc1 | -1 | · | -9 | 0.06 | · | ·
CCN(CC)CCCN(C(=O)c1ccco1)c1nc(-c2ccc(C)cc2)cs1 | -2 | i | 21 | -0.07 | · | ·
N#Cc1c(-c2ccccc2)[nH]c(=S)[nH]c1=O | 34* | i | -3 | 0.19 | -22 | -1
CCN1CCN(C(=S)c2ccc(Cl)cc2)CC1 | 44* | i | 0 | 0.98 | 36* | 0
Cc1ccc(/C(O)=C/c2nc3ccccc3oc2=O)cc1 | 13 | i | -15 | 0.45 | · | ·
OCc1cn(-c2ccccc2)nc1-c1ccc(-c2nn(-c3ccccc3)cc2CO)cc1 | -19 | i | -8 | -0.28 | · | ·
O=C(CCS(=O)(=O)c1ccc(F)cc1)Nc1nc(-c2ccncc2)cs1 | 52* | i | -13 | -0.57 | 18 | 1
NNc1nccc(Nc2ccccc2C(=O)O)n1 | 43* | i | -6 | 2.1 | 26 | 3
O=C(COc1cccc2cccnc12)NNC(=S)Nc1ccccc1 | 35* | i | -15 | 0.65 | 77* | 0
COc1cccc(N2CC(NS(=O)(=O)c3ccc4ccccc4c3)CC2=O)c1 (configuration not stated) | · | i | · | -0.17 | · | ·
COCCN(C(=O)COC(=O)C1CC1C)c1c(N)n(Cc2ccccc2)c(=O)[nH]c1=O (configuration not stated) | · | i | · | -2 | · | ·
O=C(NNC(=S)Nc1ccccc1)NNC(=S)Nc1ccccc1 | 39* | i | 3 | 0.12 | 60* | -5
CCN(CCCNC(=O)C1CCN(S(=O)(=O)c2c(C)[nH]c(=O)[nH]c2=O)CC1)c1cccc(C)c1 | 32* | i | -4 | -0.75 | -23 | -2
COCCN1C=C(C(=O)OC)C(c2cc3c(cc2Br)OCO3)C(C(=O)OC)=C1 | 4 | i | 2 | 0.16 | · | ·
O=C(O)Cc1ccc2ocnc2c1 | 45* | i | 2 | 0.06 | 6 | 1
N=c1c(C(=O)NCC2CCCO2)cc2c(=O)n3ccccc3nc2n1Cc1ccccc1Cl (configuration not stated) | -2 | i | -3 | -0.69 | · | ·
Oc1ccc(N2CCN(c3ncnc4sc5c(c34)CCC5)CC2)cc1 | 39* | i | -18 | 1 | 3 | -1
Cc1csc2c(SCC(=O)NNS(=O)(=O)c3cccc(C(F)(F)F)c3)ncnc12 | 36* | i | -2 | -0.34 | -38 | -4
O=C(NCCN1CCOCC1)Nc1ccccc1 | 3 | · | 7 | · | · | ·
COc1ccc(OC)c(C2NC(=S)NC3=C2N2CCC3CC2)c1 (configuration not stated) | 44* | i | 18 | 0.04 | -49 | 1
SMILES | PfM18AAP inh-1 | Rce1 inh | FID counter | Kir21 inh | PfM18AAP inh-2 | CTSL1 counter
COc1ccc(C(=O)NNC2=CC(=O)CC(C)(C)C2)cc1OC | 40* | i | -3 | 1.2 | 4 | -4
CCOc1ccccc1N1CC(C(=O)Nc2cc(S(C)(=O)=O)ccc2Cl)CC1=O (configuration not stated) | · | i | · | 1.7 | · | ·
COc1cccc(CC(=O)NNC(=O)c2c(-c3ccccc3)noc2C)c1 | 4 | i | -3 | -0.02 | · | ·
O=C1/C(=C\c2ccccn2)SC(=S)N1c1ccc(S(=O)(=O)Nc2nccs2)cc1 | 36* | i | -9 | 0.58 | -21 | 1
O=c1c2ccccc2cnn1Cc1n[nH]c(=S)n1-c1ccccc1Cl | 38* | i | -12 | 0.14 | 6 | 1
S=c1[nH]nc(Cn2cnc3ccccc32)n1-c1ccccc1 | 42* | i | -6 | 0.71 | -9 | 0
COC(=O)COc1c(Cl)cc(C(c2c(C)[nH][nH]c2=O)c2c(C)[nH][nH]c2=O)cc1OC | 34* | i | -17 | 0.12 | 13 | 0
CCOC(=O)C1(CC)NC(c2ccc(OC)c(OC)c2)C2C(=O)N(c3cccc(C(C)=O)c3)C(=O)C21 (configuration not stated) | 0 | i | -29 | 0 | · | ·
O=C(NNC(=O)c1csc(N2CCOCC2)n1)c1ccc(Cl)nc1 | · | · | · | 0.18 | · | ·
CCOc1ccc(NC(=O)CN(C)C(=O)CCCOc2ccc(Cl)c(C)c2)cc1OCC | -3 | i | -44 | 0.44 | · | ·
Cc1ccc2ccccc2[n+]1CCCS(=O)(=O)[O-] | 1 | i | 3 | -0.06 | · | ·
OCCC1CN(Cc2ccc(Oc3ncccn3)cc2)CCN1C1CCCCC1 (configuration not stated) | -4 | i | 1 | -0.04 | · | ·
CCC(=O)n1nc(NCc2ccc(OC)c(OC)c2)nc1NCc1ccc(OC)c(OC)c1 | 38* | i | -43 | -1.5 | -9 | -3
CCc1ccc(/C(C)=N\Nc2ccc([N+](=O)[O-])cc2)cc1 | 4 | · | 9 | 0.09 | · | ·
FC(F)(F)c1cnc(Sc2ncn[nH]2)c(Cl)c1 | 92* | i | 1 | -0.03 | 83* | -4
COc1ccccc1NC(=O)c1ccc2[nH]c(C)c(C)c2c1 | -8 | i | -14 | -0.66 | · | ·
CC1Sc2ccc(C(=O)Nc3ncccc3O)cc2NC1=O (configuration not stated) | · | i | · | 0.73 | · | ·
COc1ccc(C2CC3(CC(C)(C)NC(=S)N3)Oc3cc(O)cc(C)c32)cc1 (configuration not stated) | 12 | i | -18 | -0.38 | · | ·
COc1cc(C(c2c(C)[nH][nH]c2=O)c2c(C)[nH][nH]c2=O)cc(Br)c1OC | 38* | i | -12 | 1.1 | 16 | -3
Oc1ccc(-c2cn3c(n2)SCC3)cc1 | -2 | i | 5 | 0.14 | · | ·
O=C(CCc1nnc2ccc(NCc3ccco3)nn12)Nc1ccccc1F | 48* | i | -12 | 1.1 | -21 | -1
Cc1cc(/C=N/n2cnnc2)c(C)n1-c1ccc(Cl)cc1 | 7 | i | -10 | -2.5 | · | ·
COc1ccc(C(=O)NC(=S)Nc2ccc(CN3CCOCC3)cc2)cc1OC | 3 | i | -18 | -0.87 | · | ·
NC1=NC(=O)C2(COC(c3cccnc3)OC2)S1 (configuration not stated) | -8 | i | 5 | -0.12 | · | ·
Cc1noc(C(=O)Nc2ccc(F)c(Cl)c2)c1Cl | 3 | i | -3 | 0.4 | · | ·
CCn1nc(C)c(Br)c1Nc1ccc(Br)cc1 | 5 | i | -3 | -1.3 | · | ·
O=C(Cn1sc2ccccc2c1=O)NC12CC3CC(CC(C3)C1)C2 | 34* | i | -9 | 0.4 | 21 | 1
CCOC(=O)c1sc(N)c(C(=O)Nc2ccccc2)c1C | 40* | i | -4 | 1.3 | 5 | 1

Compound activity from PubChem.
